{"source": "the supplement of paper PMC8728848", "experiment_in_all_cases": "glycan array binding signal (z-score within array); higher = stronger binding", "details_in_all_cases": "glycan notation: IUPAC condensed, linker removed", "key": {"[1]": {"target": "Fuc(a1-2)Gal(b1-3)GlcNAc(b1-2)Man(a1-3)[Fuc(a1-2)Gal(b1-3)GlcNAc(b1-2)Man(a1-6)]Man(b1-4)GlcNAc(b1-4)GlcNAc", "how_it_was_run": "(§1)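 The Consortium for Functional Glycomics database supplied 3228 glycan arrays, of which those lacking an available protein sequence were dropped. The binding signal, a within-array Z-score, was averaged across arrays of the same protein sequence and across linkers. Negative scores can be read as non-binding.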"}, "[2]": {"target": "Fuc(a1-2)Gal(b1-3)GlcNAc(b1-3)[Fuc(a1-2)Gal(b1-3)GlcNAc(b1-6)]GalNAc", "how_it_was_run": "as §1"}, "[3]": {"target": "Fuc(a1-2)Gal(b1-4)GlcNAc(b1-6)GalNAc", "how_it_was_run": "as §1"}, "[4]": {"target": "Fuc(a1-2)Gal(b1-4)GlcNAc6S", "how_it_was_run": "as §1"}, "[5]": {"target": "Fuc(a1-2)Gal3S(b1-4)GlcNAc", "how_it_was_run": "as §1"}, "[6]": {"target": "Fuc(a1-2)[Gal(a1-3)]Gal(b1-3)GalNAc", "how_it_was_run": "as §1"}, "[7]": {"target": "Fuc(a1-2)[Gal(a1-3)]Gal(b1-4)GlcNAc", "how_it_was_run": "as §1"}, "[8]": {"target": "Fuc(a1-2)[Gal(a1-3)]Gal(b1-4)[Fuc(a1-3)]GlcNAc", "how_it_was_run": "as §1"}, "[9]": {"target": "Gal(a1-3)Gal(b1-3)GlcNAc(b1-2)Man(a1-3)[Gal(a1-3)Gal(b1-3)GlcNAc(b1-2)Man(a1-6)]Man(b1-4)GlcNAc(b1-4)GlcNAc", "how_it_was_run": "as §1"}, "[10]": {"target": "Gal(a1-3)Gal(b1-3)[Fuc(a1-4)]GlcNAc(b1-2)Man(a1-3)[Gal(a1-3)Gal(b1-3)[Fuc(a1-4)]GlcNAc(b1-2)Man(a1-6)]Man(b1-4)GlcNAc(b1-4)GlcNAc", "how_it_was_run": "as §1"}, "Gal(a1-3)Gal(b1-4)Glc": {"target": "Gal(a1-3)Gal(b1-4)Glc", "how_it_was_run": "as §1"}, "[11]": {"target": "Gal(a1-4)Gal(b1-3)GlcNAc(b1-2)Man(a1-3)[Gal(a1-4)Gal(b1-3)GlcNAc(b1-2)Man(a1-6)]Man(b1-4)GlcNAc(b1-4)GlcNAc", "how_it_was_run": "as §1"}, "[12]": {"target": "Gal(b1-3)GlcNAc(a1-6)Gal(b1-4)GlcNAc", "how_it_was_run": "as §1"}, "[13]": {"target": "Gal(b1-3)GlcNAc(b1-2)Man(a1-3)[Gal(b1-3)GlcNAc(b1-2)Man(a1-6)]Man(b1-4)GlcNAc(b1-4)GlcNAc", "how_it_was_run": "as §1"}, "[14]": {"target": "Gal(b1-3)[GlcNAc(b1-6)]GalNAc", "how_it_was_run": "as §1"}, "Gal(b1-4)GlcNAc(b1-2)Man": {"target": "Gal(b1-4)GlcNAc(b1-2)Man", "how_it_was_run": "as §1"}, "[15]": {"target": "Gal(b1-4)GlcNAc(b1-2)Man(a1-3)Man(b1-4)GlcNAc(b1-4)GlcNAc", "how_it_was_run": "as §1"}, "[16]": {"target": "Gal(b1-4)GlcNAc(b1-2)Man(a1-3)[Gal(b1-4)GlcNAc(b1-2)Man(a1-6)]Man(b1-4)GlcNAc(b1-4)[Fuc(a1-6)]GlcNAc", "how_it_was_run": "as §1"}, "[17]": {"target": "Gal(b1-4)GlcNAc(b1-3)Gal(b1-3)GalNAc", "how_it_was_run": "as §1"}, "[18]": {"target": "Gal(b1-4)GlcNAc(b1-3)Gal(b1-4)GlcNAc(b1-2)Man(a1-3)[Gal(b1-4)GlcNAc(b1-3)Gal(b1-4)GlcNAc(b1-2)Man(a1-6)]Man(b1-4)GlcNAc(b1-4)GlcNAc", "how_it_was_run": "as §1"}, "[19]": {"target": "Gal(b1-4)GlcNAc(b1-3)Gal(b1-4)GlcNAc(b1-2)[Gal(b1-4)GlcNAc(b1-3)Gal(b1-4)GlcNAc(b1-6)]Man(a1-6)[Gal(b1-4)GlcNAc(b1-3)Gal(b1-4)GlcNAc(b1-2)Man(a1-3)]Man(b1-4)GlcNAc(b1-4)[Fuc(a1-6)]GlcNAc", "how_it_was_run": "as §1"}, "[20]": {"target": "Gal(b1-4)GlcNAc(b1-3)Gal(b1-4)GlcNAc(b1-3)Gal(b1-4)GlcNAc(b1-3)Gal(b1-4)GlcNAc(b1-3)Gal(b1-4)GlcNAc(b1-2)Man(a1-3)[Gal(b1-4)GlcNAc(b1-3)Gal(b1-4)GlcNAc(b1-3)Gal(b1-4)GlcNAc(b1-3)Gal(b1-4)GlcNAc(b1-3)Gal(b1-4)GlcNAc(b1-2)Man(a1-6)]Man(b1-4)GlcNAc(b1-4)GlcNAc", "how_it_was_run": "as §1"}}, "note": "This excerpt belongs to a sample that is enriched for the strongest signals.", "data": [{"binder": "PX9961H-bth-557-24-557 (Bacteroides thetaiotaomicron) (protein) EETRTEVEKKNYMNNAEEAKDVLLGVYRTNTLDAMYGYYLSILFNLGTDISQVEGSGNENFRIIPTNSFPTTQSEVQQTWAALYTGIYRANDFLERISNKIGSYTTTDKKLATLYIAEARALRGMFYFELVRRFGNVVLMTSTQMSNQNPATYVQSAPEKVYEYIEDDLLYACDILPYATDDQYRESNDYRFSKGAALGLLTKVYATWAGYPVKDESKWEAAAKTARILVESGKHGLLKDYEQLWKNTCNGTWDPTESLIEISFYSPTVSGNSDPVGRIGKWNGVKTTAIAGVRGSCAANVKVVHTFVLDWREDVSDIRRDLSIANYQYTDTKKSLWVAGASDTDESAAEKDADPTKAQKNKQNYTPAKWDIQKYVTTNSFINNDKSNVNWYFLRYADVLLLYAEALNEWKHGPDAEAYNAINAVRRRGYGNPSNTSACDLPQGLDETSFREAVRKERSYELSFEGHRRQDLIRWGIYYKTVQATAKELGYWWEGTGSPNYSVATYTEEGKHELFPIPQRDMDLCIQFNQNPKW", "values": [{"measurement": "glycan array binding signal (z-score)", "setting": "[1]", "result": 3.58}, {"measurement": "glycan array binding signal (z-score)", "setting": "[2]", "result": -0.177}, {"measurement": "glycan array binding signal (z-score)", "setting": "[3]", "result": -0.051}, {"measurement": "glycan array binding signal (z-score)", "setting": "[4]", "result": -0.38}, {"measurement": "glycan array binding signal (z-score)", "setting": "[5]", "result": 0.014}, {"measurement": "glycan array binding signal (z-score)", "setting": "[6]", "result": -0.242}, {"measurement": "glycan array binding signal (z-score)", "setting": "[7]", "result": -0.408}, {"measurement": "glycan array binding signal (z-score)", "setting": "[8]", "result": -0.18}, {"measurement": "glycan array binding signal (z-score)", "setting": "[9]", "result": 4.31}, {"measurement": "glycan array binding signal (z-score)", "setting": "[10]", "result": -0.134}, {"measurement": "glycan array binding signal (z-score)", "setting": "Gal(a1-3)Gal(b1-4)Glc", "result": -0.054}, {"measurement": "glycan array binding signal (z-score)", "setting": "[11]", "result": 5.85}, {"measurement": "glycan array binding signal (z-score)", "setting": "[12]", "result": -0.025}, {"measurement": "glycan array binding signal (z-score)", "setting": "[13]", "result": 5.54}, {"measurement": "glycan array binding signal (z-score)", "setting": "[14]", "result": -0.03}, {"measurement": "glycan array binding signal (z-score)", "setting": "Gal(b1-4)GlcNAc(b1-2)Man", "result": -0.104}, {"measurement": "glycan array binding signal (z-score)", "setting": "[15]", "result": 10.2}, {"measurement": "glycan array binding signal (z-score)", "setting": "[16]", "result": 4.19}, {"measurement": "glycan array binding signal (z-score)", "setting": "[17]", "result": 0.039}, {"measurement": "glycan array binding signal (z-score)", "setting": "[18]", "result": 3.35}, {"measurement": "glycan array binding signal (z-score)", "setting": "[19]", "result": 3.59}, {"measurement": "glycan array binding signal (z-score)", "setting": "[20]", "result": 5.22}]}]}
